# Results taken from the supplement of paper PMC10849652.
# Of roughly 7,900 targets only a part is listed; those with a hit were picked by preference. About 0.6% of all pairs of compound and target were hits. Unmarked numbers belong to inactive results.
# What was measured:
# Experiment in all cases: log2 fold change, soluble protein after heating vs DMSO (PISA); higher = thermal stabilisation; K562 cells, 10 uM, 30 min; active = over 0.2 and 3.5 SD of the protein, either way, in both replicates (recomputed)
# [1] = compound: COC1=CC=C(C=C1)CN2C=CC3=C2C=C(C=C3)C(=O)NO
# Summary of the method: (§1)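 Soluble protein was quantified by TMTpro 16plex LC-MS/MS after channel sums were equalised. It was obtained as the supernatant after 21,000xg for 90 min from pooled aliquots of K562 cells (2×10^6 cells/mL, 10 μM compound, 30 min) heated for 3 min across 48°C-58°C and extracted in PBS with 0.5% NP-40 at 4°C. Thermal stability values are relative to control samples and come from duplicates. They are given as log2 fold changes.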
# filanesib = compound: CON(C)C(=O)N1N=C(c2cc(F)ccc2F)S[C@@]1(CCCN)c1ccccc1 [filanesib]
# Summary of the method: as §1
# zotarolimus = compound: CO[C@H]1C[C@@H]2CC[C@@H](C)[C@@](O)(O2)C(=O)C(=O)N2CCCC[C@H]2C(=O)O[C@H]([C@H](C)C[C@@H]2CC[C@H](n3cnnn3)[C@H](OC)C2)CC(=O)[C@H](C)/C=C(\C)[C@@H](O)[C@@H](OC)C(=O)[C@H](C)C[C@H](C)/C=C/C=C/C=C/1C [zotarolimus]
# Summary of the method: as §1
# idasanutlin = compound: COc1cc(C(=O)O)ccc1NC(=O)[C@@H]1N[C@@H](CC(C)(C)C)[C@](C#N)(c2ccc(Cl)cc2F)[C@H]1c1cccc(Cl)c1F [idasanutlin]
# Summary of the method: as §1
# alisertib = compound: COc1cc(Nc2ncc3c(n2)-c2ccc(Cl)cc2C(c2c(F)cccc2OC)=NC3)ccc1C(=O)O [alisertib]
# Summary of the method: as §1
# [2] = compound: COc1cc2nc(-c3cc(F)ccc3O)nc(N[C@@H]3CNC[C@H]3C(C)(C)O)c2cc1OC
# Summary of the method: as §1
# gefitinib = compound: COc1cc2ncnc(Nc3ccc(F)c(Cl)c3)c2cc1OCCCN1CCOCC1 [gefitinib]
# Summary of the method: as §1
# [3] = compound: COc1cccc2cc(-c3nc([C@H]4CC[C@H](C(=O)O)CC4)n4ncnc(N)c34)[nH]c12
# Summary of the method: as §1
# lapatinib = compound: CS(=O)(=O)CCNCc1ccc(-c2ccc3ncnc(Nc4ccc(OCc5cccc(F)c5)c(Cl)c4)c3c2)o1 [lapatinib]
# Summary of the method: as §1
# pictilisib = compound: CS(=O)(=O)N1CCN(Cc2cc3nc(-c4cccc5[nH]ncc45)nc(N4CCOCC4)c3s2)CC1 [pictilisib]
# Summary of the method: as §1
# Sequence of UniProt P02545 (P02545 whole entry, looked up): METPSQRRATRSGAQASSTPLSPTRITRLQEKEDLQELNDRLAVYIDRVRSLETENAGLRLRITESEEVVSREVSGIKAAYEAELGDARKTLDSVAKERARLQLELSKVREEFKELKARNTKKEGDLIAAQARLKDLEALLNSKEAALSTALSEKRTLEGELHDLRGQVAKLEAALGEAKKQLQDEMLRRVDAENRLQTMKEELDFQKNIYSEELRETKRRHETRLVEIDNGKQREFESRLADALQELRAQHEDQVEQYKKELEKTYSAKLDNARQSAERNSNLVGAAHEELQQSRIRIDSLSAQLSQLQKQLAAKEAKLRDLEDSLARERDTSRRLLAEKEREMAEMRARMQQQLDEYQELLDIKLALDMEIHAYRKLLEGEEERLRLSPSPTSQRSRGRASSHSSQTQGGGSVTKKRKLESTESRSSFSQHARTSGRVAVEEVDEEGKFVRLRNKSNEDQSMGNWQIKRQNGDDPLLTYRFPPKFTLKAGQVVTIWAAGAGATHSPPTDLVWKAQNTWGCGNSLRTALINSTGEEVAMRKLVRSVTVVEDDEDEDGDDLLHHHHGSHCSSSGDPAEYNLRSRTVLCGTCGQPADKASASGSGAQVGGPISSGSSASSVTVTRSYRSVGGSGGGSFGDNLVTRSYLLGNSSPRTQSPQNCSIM
# Sequence of UniProt Q9NWZ3 (Q9NWZ3 whole entry, looked up): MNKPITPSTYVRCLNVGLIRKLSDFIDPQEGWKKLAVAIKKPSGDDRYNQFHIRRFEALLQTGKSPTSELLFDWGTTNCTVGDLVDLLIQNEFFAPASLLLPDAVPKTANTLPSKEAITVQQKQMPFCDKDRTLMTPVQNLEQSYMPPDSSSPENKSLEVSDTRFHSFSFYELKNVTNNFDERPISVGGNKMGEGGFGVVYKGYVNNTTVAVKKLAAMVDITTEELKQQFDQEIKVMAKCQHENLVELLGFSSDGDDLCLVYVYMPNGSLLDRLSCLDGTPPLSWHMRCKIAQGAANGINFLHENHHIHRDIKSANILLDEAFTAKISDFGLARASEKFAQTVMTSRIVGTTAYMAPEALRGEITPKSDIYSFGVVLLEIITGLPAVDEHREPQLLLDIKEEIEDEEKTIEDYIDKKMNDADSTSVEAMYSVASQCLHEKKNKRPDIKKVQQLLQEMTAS
# Sequence of UniProt Q68DH5 (Q68DH5 whole entry, looked up): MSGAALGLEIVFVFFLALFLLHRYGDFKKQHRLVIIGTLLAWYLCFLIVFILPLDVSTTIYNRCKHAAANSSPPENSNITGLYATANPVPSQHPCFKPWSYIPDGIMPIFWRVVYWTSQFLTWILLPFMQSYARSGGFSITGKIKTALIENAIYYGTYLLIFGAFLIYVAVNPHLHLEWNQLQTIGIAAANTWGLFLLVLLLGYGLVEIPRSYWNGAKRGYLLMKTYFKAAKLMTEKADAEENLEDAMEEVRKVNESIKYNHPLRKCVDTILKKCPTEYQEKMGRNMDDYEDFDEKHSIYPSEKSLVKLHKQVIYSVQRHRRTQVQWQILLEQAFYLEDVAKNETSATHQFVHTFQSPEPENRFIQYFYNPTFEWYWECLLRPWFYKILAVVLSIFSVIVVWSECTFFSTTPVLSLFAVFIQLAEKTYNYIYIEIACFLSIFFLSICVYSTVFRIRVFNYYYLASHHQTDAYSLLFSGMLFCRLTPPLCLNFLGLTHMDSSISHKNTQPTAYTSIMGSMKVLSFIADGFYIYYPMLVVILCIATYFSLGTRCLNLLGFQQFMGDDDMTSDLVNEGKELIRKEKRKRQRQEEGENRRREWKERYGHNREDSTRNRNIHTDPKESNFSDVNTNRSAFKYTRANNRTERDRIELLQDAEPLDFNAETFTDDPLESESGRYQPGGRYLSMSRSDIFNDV
# Sequence of UniProt A1L0T0 (A1L0T0 whole entry, looked up): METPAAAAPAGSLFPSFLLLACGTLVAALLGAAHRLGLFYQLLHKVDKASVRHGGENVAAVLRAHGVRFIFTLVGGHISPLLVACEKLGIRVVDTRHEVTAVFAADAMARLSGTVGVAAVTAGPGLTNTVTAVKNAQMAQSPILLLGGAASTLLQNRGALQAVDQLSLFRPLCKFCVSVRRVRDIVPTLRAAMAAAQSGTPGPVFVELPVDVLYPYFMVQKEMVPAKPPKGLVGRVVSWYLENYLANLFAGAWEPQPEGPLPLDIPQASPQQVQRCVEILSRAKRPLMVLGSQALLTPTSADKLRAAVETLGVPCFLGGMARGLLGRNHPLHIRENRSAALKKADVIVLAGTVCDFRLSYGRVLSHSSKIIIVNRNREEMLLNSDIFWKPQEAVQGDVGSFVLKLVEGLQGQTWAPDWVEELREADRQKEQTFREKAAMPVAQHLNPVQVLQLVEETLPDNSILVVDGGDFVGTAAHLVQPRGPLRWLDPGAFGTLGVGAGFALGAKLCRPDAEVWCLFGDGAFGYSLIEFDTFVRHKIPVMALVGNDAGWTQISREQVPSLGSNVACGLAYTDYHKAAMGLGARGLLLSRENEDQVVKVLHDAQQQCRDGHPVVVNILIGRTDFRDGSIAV
# Sequence of UniProt P18065 (P18065 whole entry, looked up): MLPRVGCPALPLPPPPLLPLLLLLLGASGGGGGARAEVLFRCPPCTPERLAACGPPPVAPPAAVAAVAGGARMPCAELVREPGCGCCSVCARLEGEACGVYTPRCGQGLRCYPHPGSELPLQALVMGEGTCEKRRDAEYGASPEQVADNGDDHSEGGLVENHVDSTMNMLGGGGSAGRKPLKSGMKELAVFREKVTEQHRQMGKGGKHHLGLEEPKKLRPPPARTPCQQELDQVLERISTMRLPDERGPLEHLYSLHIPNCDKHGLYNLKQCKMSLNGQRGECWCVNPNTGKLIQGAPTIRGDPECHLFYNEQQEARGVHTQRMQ
# Sequence of UniProt Q8IWA4 (Q8IWA4 whole entry, looked up): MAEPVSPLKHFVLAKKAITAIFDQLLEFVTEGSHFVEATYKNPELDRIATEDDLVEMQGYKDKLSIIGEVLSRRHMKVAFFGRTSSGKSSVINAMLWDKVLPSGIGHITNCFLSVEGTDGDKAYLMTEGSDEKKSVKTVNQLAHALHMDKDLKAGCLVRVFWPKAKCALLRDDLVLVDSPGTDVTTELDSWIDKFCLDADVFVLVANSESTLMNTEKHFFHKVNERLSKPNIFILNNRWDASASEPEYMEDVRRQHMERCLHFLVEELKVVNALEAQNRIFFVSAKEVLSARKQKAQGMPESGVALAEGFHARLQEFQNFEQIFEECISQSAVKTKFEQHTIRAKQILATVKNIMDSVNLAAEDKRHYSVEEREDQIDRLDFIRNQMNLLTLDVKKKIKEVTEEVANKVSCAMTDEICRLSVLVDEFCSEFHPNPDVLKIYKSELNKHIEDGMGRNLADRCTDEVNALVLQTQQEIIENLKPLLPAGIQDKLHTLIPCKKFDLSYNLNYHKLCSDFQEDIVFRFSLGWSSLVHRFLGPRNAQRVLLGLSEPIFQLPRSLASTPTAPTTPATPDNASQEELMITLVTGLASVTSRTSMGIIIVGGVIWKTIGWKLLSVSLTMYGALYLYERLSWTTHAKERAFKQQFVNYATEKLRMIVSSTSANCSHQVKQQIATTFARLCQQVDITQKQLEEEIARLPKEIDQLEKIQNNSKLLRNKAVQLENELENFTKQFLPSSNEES
# Sequence of UniProt O95568 (O95568 whole entry, looked up): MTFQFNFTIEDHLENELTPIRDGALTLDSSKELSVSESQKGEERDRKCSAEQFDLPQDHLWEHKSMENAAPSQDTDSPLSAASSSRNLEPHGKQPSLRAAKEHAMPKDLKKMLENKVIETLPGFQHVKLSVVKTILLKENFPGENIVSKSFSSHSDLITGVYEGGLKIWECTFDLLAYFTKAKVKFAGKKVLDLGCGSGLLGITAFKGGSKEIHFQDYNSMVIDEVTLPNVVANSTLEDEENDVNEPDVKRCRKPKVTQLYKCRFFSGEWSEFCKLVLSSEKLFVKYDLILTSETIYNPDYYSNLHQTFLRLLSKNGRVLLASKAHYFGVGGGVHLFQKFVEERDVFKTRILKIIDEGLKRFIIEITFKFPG
# Sequence of UniProt Q9Y496 (Q9Y496 whole entry, looked up): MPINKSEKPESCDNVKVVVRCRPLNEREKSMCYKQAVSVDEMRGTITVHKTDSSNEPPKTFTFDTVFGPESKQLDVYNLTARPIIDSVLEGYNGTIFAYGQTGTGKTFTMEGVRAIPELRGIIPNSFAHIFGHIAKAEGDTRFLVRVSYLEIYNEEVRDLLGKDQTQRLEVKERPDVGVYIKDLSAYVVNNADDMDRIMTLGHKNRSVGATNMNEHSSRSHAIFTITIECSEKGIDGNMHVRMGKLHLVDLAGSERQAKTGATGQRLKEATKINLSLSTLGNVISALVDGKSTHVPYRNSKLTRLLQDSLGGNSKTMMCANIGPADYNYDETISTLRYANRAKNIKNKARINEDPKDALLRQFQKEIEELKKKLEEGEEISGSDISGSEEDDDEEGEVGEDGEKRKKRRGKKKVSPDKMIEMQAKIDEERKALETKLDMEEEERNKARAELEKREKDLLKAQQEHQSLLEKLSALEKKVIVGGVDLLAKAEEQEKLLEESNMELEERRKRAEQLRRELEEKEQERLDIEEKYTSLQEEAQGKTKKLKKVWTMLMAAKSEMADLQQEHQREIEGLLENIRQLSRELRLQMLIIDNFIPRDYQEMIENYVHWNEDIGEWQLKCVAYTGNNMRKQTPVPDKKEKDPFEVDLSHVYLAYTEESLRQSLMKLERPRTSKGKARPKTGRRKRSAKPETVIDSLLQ
# Sequence of UniProt Q12905 (Q12905 whole entry, looked up): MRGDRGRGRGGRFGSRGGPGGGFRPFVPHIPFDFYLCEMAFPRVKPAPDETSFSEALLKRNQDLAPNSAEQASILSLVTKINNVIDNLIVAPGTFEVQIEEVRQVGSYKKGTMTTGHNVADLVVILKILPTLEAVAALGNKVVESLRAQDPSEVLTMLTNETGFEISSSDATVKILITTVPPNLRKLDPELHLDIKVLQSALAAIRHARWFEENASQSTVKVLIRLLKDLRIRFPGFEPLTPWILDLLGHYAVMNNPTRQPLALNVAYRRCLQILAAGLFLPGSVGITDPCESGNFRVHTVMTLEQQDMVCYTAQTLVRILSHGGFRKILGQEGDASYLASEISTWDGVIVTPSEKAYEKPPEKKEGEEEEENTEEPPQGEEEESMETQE
Target,log2 fold change [1],log2 fold change (filanesib),log2 fold change (zotarolimus),log2 fold change (idasanutlin),log2 fold change (alisertib),log2 fold change [2],log2 fold change (gefitinib),log2 fold change [3],log2 fold change (lapatinib),log2 fold change (pictilisib)
LMNA (UniProt P02545),-0.093,0.088,0.018,0.093,0.096,-0.112,-0.014,0,0.028,0.008
MDC1 (UniProt Q14676),-0.055,0.223,0.005,0.283,-0.028,-0.01,0.032,-0.045,0.077,0.08
MAP2K2 (UniProt P36507),-0.014,-0.061,0.018,0,-0.103,-0.011,-0.011,0.007,-0.069,-0.023
LMBRD2 (UniProt Q68DH5),-0.031,-0.095,0.108,-0.012,-0.035,0.025,0.082,-0.021,0.026,0.057
IGFBP2 (UniProt P18065),0.117,-0.238,-0.846 (active),0.439,0.11,-0.056,-0.228,0.363,-0.025,-0.252
KDM1A isoform 2 (UniProt O60341),0.019,0.004,-0.009,-0.03,-0.055,0.07,0.022,-0.036,0.068,-0.008
ILF2 (UniProt Q12905),0.086,0.101,-0.024,0.084,-0.146,0.068,-0.045,-0.08,0.101,-0.035
KIF13A (UniProt Q9H1H9),0.003,0.01,-0.057,-0.022,-0.022,0.037,0.194,0.139,-0.012,-0.097
LARP7 isoform 3 (UniProt Q4G0J3),-0.258 (active),0.071,0.082,-0.019,-0.007,-0.165,0.001,0.042,0.082,-0.041
MED17 (UniProt Q9NVC6),0.004,0.019,-0.052,0.166,-0.08,0.044,0.016,-0.018,-0.063,0.089
LARP4 isoform 4 (UniProt Q71RC2),0.005,0.111,-0.007,0.071,-0.045,-0.159,0.01,-0.125,0.054,-0.068
MAP3K4 isoform 2 (UniProt Q9Y6R4),0.004,-0.037,0.003,-0.023,-0.043,0.03,0.034,0.086,0.024,0.11
METTL18 (UniProt O95568),-0.364 (active),0.009,0.033,-0.022,0.006,0.075,-0.033,0.057,0.069,0.026
MAPK9 (UniProt P45984),-0.004,-0.01,-0.022,-0.062,-0.072,0.043,0.009,0.001,-0.039,0.075
MAPRE3 (UniProt Q9UPY8),-0.242 (active),0.006,0.013,0.023,0.022,0.033,0.004,-0.013,-0.044,-0.008
KPNA6 (UniProt O60684),0.193,0.115,0.169,-0.031,-0.01,0.056,0.048,-0.066,-0.018,-0.017
MAP3K7 (UniProt O43318),0.105,0.026,-0.074,-0.03,0.084,0.065,0.016,-0.054,-0.058,0.088
MDN1 (UniProt Q9NU22),0.066,-0.095,-0.002,-0.058,-0.056,-0.031,-0.003,0.022,-0.005,0.001
ILVBL (UniProt A1L0T0),-0.008,0.006,0.072,-0.106,-0.088,-0.001,0.075,0.082,-0.011,0.031
KLHDC4 (UniProt Q8TBB5),-0.045,0.435 (active),0.044,0.199,-0.023,0.076,0.03,0.1,-0.026,0.029
KLC2 (UniProt Q9H0B6),0.06,-0.038,-0.028,-0.065,-0.047,-0.133,0.017,0,-0.005,0.083
KIF3A (UniProt Q9Y496),0.219,-0.091,-0.004,0.056,-0.027,0.137,-0.129,0,-0.063,0.146
KDM5D isoform 3 (UniProt Q9BY66),-0.592 (active),0.073,-0.053,-0.058,-0.044,0.045,-0.021,-0.072,-0.047,0.049
LEO1 (UniProt Q8WVC0),-0.038,0.021,0.175,0.023,-0.08,-0.035,0.009,-0.034,-0.032,0.009
IRAK4 (UniProt Q9NWZ3),0.012,-0.028,0.01,0.004,-0.059,0.104,0.109,0.007,-0.004,-0.099
MFN1 (UniProt Q8IWA4),0.042,-0.182,0.06,0.034,0.262,-0.523 (active),0.017,0.03,0.002,0.024
LARP4B (UniProt Q92615),0.035,0.056,0.004,0.053,-0.054,-0.108,0.011,-0.06,0.081,-0.009
KNTC1 (UniProt P50748),0.03,-0.008,0,-0.082,-0.035,0.036,0.175,-0.037,0.008,0.007
MFN2 (UniProt O95140),0.04,-0.112,0.016,0,-0.043,-0.438 (active),0.01,-0.006,0.027,-0.058
KCTD2 (UniProt Q14681),0.068,0.154,-0.148,0.116,-0.012,0.402,0.025,0.154,-0.413,0.426
